Screens: PubChem BioAssay, The Scripps Research Institute Molecular Screening Center
GBA enhancer – GBA activity enhancers in patient fibroblasts, primary screen, cell-based; Lysosomal acid glucosylceramidase (Homo sapiens), P04062; L444P Gaucher fibroblasts, 4-MU-glucoside fluorescence, 3 days; activation, % at 10 µM; actives 0.44% (n = 30,000); AID 784, 2007; in the data active means activation above about 65%;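 further: 0% = vehicle wells and 100% = positive control wells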
Target sequence (P04062 whole entry L483P): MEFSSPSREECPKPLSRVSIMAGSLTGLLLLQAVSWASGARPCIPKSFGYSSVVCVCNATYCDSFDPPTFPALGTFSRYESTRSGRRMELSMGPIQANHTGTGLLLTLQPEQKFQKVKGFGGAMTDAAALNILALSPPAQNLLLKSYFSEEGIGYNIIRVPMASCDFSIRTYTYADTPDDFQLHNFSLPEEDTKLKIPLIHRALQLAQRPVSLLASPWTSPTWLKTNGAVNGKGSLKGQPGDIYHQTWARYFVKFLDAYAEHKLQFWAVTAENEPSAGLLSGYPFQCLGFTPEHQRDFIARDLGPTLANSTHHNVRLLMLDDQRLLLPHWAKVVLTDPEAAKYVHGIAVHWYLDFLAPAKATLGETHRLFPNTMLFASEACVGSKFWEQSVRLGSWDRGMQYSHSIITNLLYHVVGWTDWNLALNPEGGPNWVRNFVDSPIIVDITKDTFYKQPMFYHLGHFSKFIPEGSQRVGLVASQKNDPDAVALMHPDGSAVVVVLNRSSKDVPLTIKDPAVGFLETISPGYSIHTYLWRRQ
* hit, by the source's call. The entries come from a sample that favours hits as a whole.

Results for C=CCn1c(-c2c[nH]c3ccccc23)n[nH]c1=S ?
GBA enhancer: 67*

Results for CC1=C(C(=O)Nc2cccnc2)C(c2ccccn2)n2nnnc2N1 (configuration not stated) ?
GBA enhancer: 27

What do the screens show for `Cc1cccc(NC(=O)c2cnc3n(c2=O)CCS3)c1`?
GBA enhancer: -8

What do the screens show for `O=C(CCCNS(=O)(=O)c1cccc2nsnc12)NCc1ccc(Cl)cc1`?
GBA enhancer: -36

How did COc1ccc(C)cc1-n1nnnc1SCC1CCCCO1 (configuration not stated) do in these assays?
GBA enhancer: -12

Results for CCOC(=O)N1CCN(C(=O)c2ccc3c(=O)n(Cc4ccccc4)c(=S)[nH]c3c2)CC1 ?
GBA enhancer: 69*

Results for O=C1CC(N2CCN(S(=O)(=O)c3cccc(C(F)(F)F)c3)CC2)C(=O)N1Cc1ccccc1 (configuration not stated) ?
GBA enhancer: 22

Results for O=S(=O)(NCCc1csc(-c2ccccc2)n1)c1ccc2c(c1)OCCO2 ?
GBA enhancer: 54

How did CCOCCCn1c(=N)c(C(=O)NCc2ccc3c(c2)OCO3)cc2c(=O)n3ccccc3nc21 do in these assays?
GBA enhancer: -15

What do the screens show for `Cc1ccc(S(=O)(=O)Nc2nonc2C)cc1`?
GBA enhancer: -12

What do the screens show for `O=C(CN1C(=O)c2ccccc2S1(=O)=O)NCc1ccccn1`?
GBA enhancer: -13

Results for CC(C)n1c(=S)[nH]c2c1c(=O)[nH]c(=O)n2C ?
GBA enhancer: 136*

What do the screens show for `Cc1ccc(S(=O)(=O)c2cc3c(=O)n4ccccc4nc3n(CC3CCCO3)c2=N)cc1` (configuration not stated)?
GBA enhancer: -4

What do the screens show for `Clc1ccc(CSc2nnc(-c3cccnc3)n2Cc2ccco2)c(Cl)c1`?
GBA enhancer: -41

What do the screens show for `CCOc1nc(Nc2ccc(-c3nc4ccccc4o3)cc2)nc(N2CCOCC2)n1`?
GBA enhancer: 16

Results for CCCCS(=O)(=O)Nc1ccc(C(=O)NCC2CCCO2)cc1 (configuration not stated) ?
GBA enhancer: -10

What do the screens show for `COc1ccc(S(=O)(=O)N(CC(=O)N2CCN(C)CC2)c2ccccc2)cc1OC`?
GBA enhancer: -48

Results for COc1cc(OC)nc(NC(=O)CSc2nc3ccccc3[nH]2)n1 ?
GBA enhancer: 4

Results for CCOC(=O)c1nnn(-c2nonc2N)c1-c1ccc(OC)cc1 ?
GBA enhancer: 17

How did CC(=O)Nc1cccc(NC(=O)C2CCCN2C(=O)Nc2ccc(C)cc2)c1 (configuration not stated) do in these assays?
GBA enhancer: 80*

What do the screens show for `CC1(C)CC(=O)C2=C(C1)OC(N)=C(C#N)C21CCN(Cc2ccccc2)CC1`?
GBA enhancer: -1

What do the screens show for `CC(=O)N1CCc2cc(Br)cc(S(=O)(=O)NCCN3CCCCC3C)c21` (configuration not stated)?
GBA enhancer: 78*

Results for CS(=O)(=O)N(CCc1ccccc1)CC(=O)NCC1CCCO1 (configuration not stated) ?
GBA enhancer: 2

How did Cc1cc(-c2ccccc2)n(-c2ccc(C(=O)N3CCN(c4ncccn4)CC3)cc2)n1 do in these assays?
GBA enhancer: -112

How did CCOC(=O)N1CCC2(CC1)C(C#N)=C(N)Oc1c2c(C)nn1-c1cccc(Cl)c1 do in these assays?
GBA enhancer: 74*

Results for COc1ccc(C(=O)NCCc2c[nH]c3ccccc23)cc1S(=O)(=O)N1CCOCC1 ?
GBA enhancer: -13

What do the screens show for `O=C(Nc1ccc(N2CCN(Cc3ccccc3)CC2)cc1)c1ncn[nH]1`?
GBA enhancer: -2

Results for O=C(Nc1ccc(F)cc1)c1cc(S(=O)(=O)N2CCCCC2)cs1 ?
GBA enhancer: -9

What do the screens show for `CC1=C(C(=O)Nc2cccnc2)C(c2ccncc2)n2nnnc2N1` (configuration not stated)?
GBA enhancer: 70*

How did Cc1ccc(-n2c(-c3ccncc3)nnc2-c2cccs2)cc1 do in these assays?
GBA enhancer: -1

Results for O=C(CCn1cccc1)NCCc1ccc(Cl)cc1 ?
GBA enhancer: -21

What do the screens show for `O=C(COC(=O)C1CCCCC1C(=O)N1CCc2ccccc21)NCc1ccco1` (configuration not stated)?
GBA enhancer: 6

How did O=C1[C@H]2[C@@H](C(=O)N1c1cc(Cl)cc(Cl)c1)[C@]1(C(=O)Nc3ccccc31)N1CCC[C@@H]21 do in these assays?
GBA enhancer: -6

Results for CN(C)CCNC(=O)c1cc2cc(Br)ccc2oc1=O ?
GBA enhancer: -4

How did CCCCOC(=O)n1c(SCC(=O)N(CC)CC)nc2ccccc21 do in these assays?
GBA enhancer: -9

How did Cc1nn2c(-c3cccc(NC(=O)CSc4nc5ccccc5o4)c3)nnc2c2ccccc12 do in these assays?
GBA enhancer: 3

Results for COCCNC(=O)C(c1ccccc1)N(CCOC)C(=O)Cn1nnc2ccccc21 (configuration not stated) ?
GBA enhancer: -7

What do the screens show for `Cc1ccccc1Cn1c(=O)c2c(nc3n2CCN3Cc2ccco2)n(C)c1=O`?
GBA enhancer: -8

How did Cc1ccc(CNn2cnnc2SCC(=O)NC(C)(C)C)cc1 do in these assays?
GBA enhancer: -22

Results for Cc1ccc(-c2nnn(CC(=O)Nc3ccccc3N3CCOCC3)n2)cc1 ?
GBA enhancer: -18

What do the screens show for `Cc1ccc(C)n1-c1ccc(N2CCOCC2)cc1`?
GBA enhancer: -3

How did CC(C)(C)NC(=O)CSc1nncn1NCc1ccccc1 do in these assays?
GBA enhancer: 68*
